Assay [1] is described as follows: UKN2_HCS_IMR90_neural_migration: University of Konstanz (UKN) Leist Lab Neural Crest Cell Migration Assay in human induced IMR90 Pluripotent Stem Cells (UKN2) (AID 2284204). As to conditions: actives raise or lower the signal. The procedure, abridged: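 Using a 96-well stopper format with PLO/laminin/fibronectin coating, neural crest cells from iPSC migrate in cytokine-supplemented N2-S medium; after 24 h, chemicals are applied for a further 24 h, then cells are imaged after dye staining.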

Assay [2] is described as follows: IUF_NPC1b_proliferation_BrdU_72hr: Leibniz Research Institute for Environmental Medicine (IUF) 72-hour Neural Progenitor Cell Bromodeoxyuridine (BrdU) Proliferation Assay (NPC1b) (AID 2284207). The procedure, abridged: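 Neural progenitor spheres of human fetal origin are treated for three days; BrdU added for the last 16 h is quantified by luminescence ELISA, with DMSO as baseline and EGF/FGF omission as positive control.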

Assay [3] can be described thus: IUF_NPC1a_proliferation_area_72hr: Leibniz Research Institute for Environmental Medicine (IUF) 72-hour Neural Progenitor Cell Proliferation Area Assay (NPC1a) (AID 2284208). The procedure, abridged:
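Proliferation read as increase in sphere area by phase-contrast imaging over 72 h continuous compound exposure (no renewal) of hNPC spheres grown with EGF/FGF at 37C, 5% CO2. Growth-factor withdrawal served as positive control; DMSO as baseline.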

Assay [4] can be described thus: IUF_NPC1_viability_72hr: Viability Assessment at 72 hours in the Leibniz Research Institute for Environmental Medicine (IUF) Neural Progenitor Cell Proliferation Assay (NPC1) (AID 2284209). The procedure, abridged: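 Spheres of primary human neural progenitors were plated singly in proliferation medium and treated for 72 h. Mitochondrial reduction of resazurin was then measured by fluorescence and analysed against DMSO controls.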

Assay [5] can be described thus: CCTE_Mundy_HCI_Cortical_Synap_Neur_Matur_NeuriteSpotCountPerNeuriteLength: CCTE's Synaptogenesis and Neurite Maturation Assay in rat cortical cells for Neurite Spot Count per Neurite Length, Mundy Lab (AID 2284210). The procedure, abridged: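 Neurite-associated synapse density (synaptophysin puncta per unit neurite length) is measured by fluorescence high-content imaging in rat cortical cultures treated from DIV 7 and fixed at DIV 12, with DMSO as negative control.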

The nature of assay [6]: CCTE_Mundy_HCI_Cortical_Synap_Neur_Matur_BPCount: CCTE's Synaptogenesis and Neurite Maturation Assay in rat cortical cells for Branch Point Count, Mundy Lab (AID 2284211). The procedure, abridged:
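HCI read-out of branch points from MAP2/synaptophysin/Hoechst immunofluorescence; rat cortical cultures, AraC DIV 5, dosing DIV 7, fixed DIV 12; fit in positive direction vs DMSO baseline.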

A short description of assay [7]: CCTE_Mundy_HCI_Cortical_NOG_NeuriteCount: CCTE's Neurite Outgrowth Assay in rat cortical cells for Neurite Count, Mundy Lab (AID 2284212).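 Further: cells fixed about two days after chemical exposure began.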 The method in brief:
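Rat cortical primary cells; compound added 2 h post-plating, 1/10 dilution of working solution. Anti-betaIII-tubulin/AF488 ICC; ArrayScan neurite count vs DMSO.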

Assay [8] can be described thus: CCTE_Mundy_HCI_Cortical_Synap_Neur_Matur_NeuriteLength: CCTE's Synaptogenesis and Neurite Maturation Assay in rat cortical cells for Neurite Length, Mundy Lab (AID 2284214). The procedure, abridged:
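Cultures of rat primary cortical cells received chemical at DIV 7 and were fixed at DIV 12, after glial arrest with AraC at DIV 5. Neurite length was measured by automated imaging of MAP2 immunofluorescence.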

The nature of assay [9]: CCTE_Mundy_HCI_Cortical_Synap_Neur_Matur_NeuriteSpotCountPerNeuron: CCTE's Synaptogenesis and Neurite Maturation Assay in rat cortical cells for Neurite Spot Count per Neuron Count, Mundy Lab (AID 2284215). The procedure, abridged: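 High-content imaging counts synaptophysin puncta along MAP2-labelled neurites per neuron after chemical exposure of rat cortical cells from DIV 7 to termination at DIV 12 (AraC added DIV 5). Loss of signal relative to DMSO.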

A short description of assay [10]: CCTE_Mundy_HCI_Cortical_Synap_Neur_Matur_SynapseCount: CCTE's Synaptogenesis and Neurite Maturation Assay in rat cortical cells for Synapse Count, Mundy Lab (AID 2284218). The method in brief: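 Cells were plated, allowed 2 hr to attach, treated with AraC at DIV 5, then exposed to chemicals from DIV 7 until DIV 12. After fixation and MAP2/synaptophysin immunolabelling, synapses per neuron were quantified by automated imaging against DMSO.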

Assay [11] can be described thus: CCTE_Mundy_HCI_hN2_NOG_NeuriteCount: CCTE's Neurite Outgrowth Assay in human hN2 cells for Neurite Count, Mundy Lab (AID 2284219; active means hit-call score of the fitted dose curve at least 0.9, where 1 is the maximum). The method in brief: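 In this morphology assay, hNP1-derived neurons received test chemical 2 h post-plating and were fixed two days later in warm paraformaldehyde/sucrose containing Hoechst 33342. Neurites, labelled by rabbit anti-βIII-tubulin (1:800) and Alexa Fluor-488 (1:500), were counted automatically.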

Assay [12] in a line: CCTE_Mundy_HCI_hN2_NOG_NeuriteLength: CCTE's Neurite Outgrowth Assay in human hN2 cells for Neurite Length, Mundy Lab (AID 2284220; active means hit-call score of the fitted dose curve at least 0.9, where 1 is the maximum). The procedure, abridged: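 Using βIII-tubulin immunofluorescence and Hoechst nuclear counterstain, this component quantifies neurite length in hNP1-derived neurons.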
Assay [13] is described as follows: CCTE_Mundy_HCI_hN2_NOG_NeuronCount: CCTE's Neurite Outgrowth Assay in human hN2 cells for Neuron Count, Mundy Lab (AID 2284221; active means hit-call score of the fitted dose curve at least 0.9, where 1 is the maximum). The procedure, abridged: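 Read-out is the number of betaIII-tubulin-positive neurons imaged by automated high-content analysis, with DMSO as negative control.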
A short description of assay [14]: CCTE_Mundy_HCI_Cortical_Synap_Neur_Matur_NeuriteCount: CCTE's Synaptogenesis and Neurite Maturation Assay in rat cortical cells for Neurite Count, Mundy Lab (AID 2284222).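 On outcome: exposure from day 7 to day 12 in vitro with readout at day 12.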 The method in brief:
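In this multiplexed morphology readout, rat primary cortical neurons are fixed at DIV 12 following dosing at DIV 7 and stained for MAP2, synaptophysin and nuclei. High-content image analysis yields neurite count.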

The nature of assay [15]: CCTE_Mundy_HCI_Cortical_Synap_Neur_Matur_CellBodySpotCount: CCTE's Synaptogenesis and Neurite Maturation Assay in rat cortical cells for Cell Body Spot Count, Mundy Lab (AID 2284223). The method in brief:
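High-content imaging counts synaptophysin puncta on neuronal cell bodies per neuron after MAP2/synaptophysin immunostaining. Rat primary cortical cells, glia arrested with AraC at DIV 5, were exposed DIV 7–12; signal decrease measured against DMSO.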

Assay [16] in a line: CCTE_Mundy_HCI_hNP1_Pro_ResponderAvgInten: CCTE's Proliferation Assay in human neuroprogenitor cells, Mundy Lab (AID 2284224; active means hit-call score of the fitted dose curve at least 0.9, where 1 is the maximum;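 further: human neural progenitor cells hNP1 derived from WA09 embryonic stem cells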). The procedure, abridged:
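Human neuroprogenitors (hNP1, WA09 lineage) receive test chemical after 40 to 44 hours of attachment. A four-hour BrdU pulse begins twenty hours later, followed by fixation and high content imaging; signal is referenced to DMSO controls.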

The nature of assay [17]: TAMU_PeakParms_SingleDonor1434_Chronotropy: Texas A&M University (TAMU) 1.5-hr Human Induced Pluripotent Stem Cell (iPSC)-derived Cardiomyocytes Calcium (Ca+2) Flux Assay for Cardiotoxicity: Chronotropy (changes in peak frequency) (AID 2284217). As to conditions: actives raise or lower the signal. The procedure, abridged:
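Using fluorescent Ca2+ flux, average beats per second are measured in human iPSC-derived cardiomyocytes treated 90 min (0.5% DMSO vehicle, 0.2–100 uM). Non-beating data points are removed; activity is modeled in both directions relative to DMSO controls.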

Assay [18] is described as follows: UKN4_HCS_LUHMES_neurite_outgrowth: University of Konstanz (UKN) Leist Lab Neurite Outgrowth Assay in human LUHMES cells (UKN4) (AID 2284206). As to conditions: actives raise or lower the signal. The procedure, abridged: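 Human LUHMES cells were differentiated for two days, replated and treated with chemicals for 24 h. Neurite outgrowth was quantified as calcein-stained neurite area by HCS imaging, fitted bidirectionally relative to DMSO.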

Results filed as inconclusive are left out. Activity calls are given as the source filed them. How the source made its calls, unless noted: active means hit-call score of the fitted dose curve at least 0.9, where 1 is the maximum; inactive means score below 0.9.

With `COP(=S)(OC)SCN1C(=O)c2ccccc2C1=O`, the compound was called inactive in assay [1], in [3], in [4], in assay [5], in assay [6] and in assay [7]. Further, the compound was called inactive in assay [8], in assay [9], in assay [10], in assay [14], in assay [15] and in assay [16]. Besides, the AC50 was 0.499 µM (active) in assay [2], 33.5 µM (active) in assay [11], 31.1 µM (active) in assay [12] and 23.1 µM (active) in [13].

For the compound `CC(C)(C)C(O)(CCc1ccc(Cl)cc1)Cn1cncn1` (stereo not drawn), the call in [2], in assay [3], in [5], in assay [7], in assay [9] and in assay [17] was inactive. For the same compound, the call in assay [10], in assay [12], in assay [14], in assay [15] and in [16] was inactive. The concentration at half-maximal activity (AC50) is 0.439 µM (active) in assay [4], 11.2 µM (active) in [6] and 10.2 µM (active) in [8].

Consider `CCC[CH2][Sn]([Cl])([CH2]CCC)[CH2]CCC`, for which the half-maximal activity concentration (AC50) in assay [1] was 0.195 µM (active); in assay [18], 0.119 µM (active); in [2], 0.112 µM (active); in assay [3] it was 0.673 µM (active); in [4] it was 0.535 µM (active); in assay [5] it was 0.0375 µM (active). Also, the AC50 is 0.0481 µM (active) in assay [6]; 0.112 µM (active) in assay [7]; 0.0468 µM (active) in [8]; 0.037 µM (active) in assay [9]; 0.0569 µM (active) in assay [10]; 0.102 µM (active) in assay [15]. Besides, the half-maximal activity concentration (AC50) in assay [16] is 0.188 µM (active). Moreover, in [14], the outcome was inactive.

In the case of `COC(=O)Nc1nc2ccccc2[nH]1`, the result in assay [1], in [3], in assay [4], in assay [5], in assay [7] and in [9] was inactive. Also, the outcome in assay [10], in [14], in [15] and in assay [16] was inactive. Also, the AC50 was 18.4 µM (active) in [2], 4.14 µM (active) in assay [6] and 4.05 µM (active) in assay [8].

Turning to `O=P(OCCCl)(OCCCl)OCCCl`, the outcome in assay [2], in assay [3], in assay [4] and in [17] was inactive.

In the case of `ClC1=C(Cl)C2(Cl)C3C(Cl)C=CC3C1(Cl)C2(Cl)Cl` (stereo not drawn), the compound was called inactive in assay [5] and in assay [17]. Moreover, the half-maximal activity concentration (AC50) in assay [6] was 13.3 µM (active); in [7], 17.6 µM (active); in [8], 13.4 µM (active); in assay [9], 10.5 µM (active); in assay [10], 10.6 µM (active); in assay [11] it was 5 µM (active). The AC50 in [12] is 4.18 µM (active); in assay [13], 2.86 µM (active); in [14], 14.9 µM (active); in assay [15], 12.4 µM (active); in assay [16], 13.4 µM (active).

As to `CC(C)COC(=O)c1ccccc1C(=O)OCC(C)C`, the compound was called inactive in [1], in [2], in [3], in [4], in [7] and in [16]. For the same compound, the AC50 in assay [5] is 87.9 µM (active); in assay [6] it was 76.7 µM (active); in [8], 80.2 µM (active); in assay [9], 77.8 µM (active); in [10] it was 79.6 µM (active); in assay [14] it was 88.7 µM (active). In addition, the AC50 in [15] was 83.8 µM (active).

With `ClC1=C(Cl)[C@]2(Cl)[C@H]3[C@H]([C@@H]4C=C[C@H]3C4)[C@@]1(Cl)C2(Cl)Cl`, the result in [17] was inactive.

For orientation: AC50 means the concentration at which the activity in the assay is half-maximal.
